The values below come from article PMC7862700, “An all-to-all approach to the identification of sequence-specific readers for epigenetic DNA modifications on cytosine”.

Common to all, as to test: DAPPL (digital affinity profiling via proximity ligation, sequencing); 10 mM Tris-HCl pH 7.5, 50 mM NaCl, 1 mM DTT, 4% glycerol, room temperature, 30 min; GST-TFs on glutathione beads, 16-mer random dsDNA library, 0.1% formaldehyde crosslink after washing; high values mean tight binding
One test addresses T1, FEV (Homo sapiens, UniProt Q99581 1-238).
T1 sequence: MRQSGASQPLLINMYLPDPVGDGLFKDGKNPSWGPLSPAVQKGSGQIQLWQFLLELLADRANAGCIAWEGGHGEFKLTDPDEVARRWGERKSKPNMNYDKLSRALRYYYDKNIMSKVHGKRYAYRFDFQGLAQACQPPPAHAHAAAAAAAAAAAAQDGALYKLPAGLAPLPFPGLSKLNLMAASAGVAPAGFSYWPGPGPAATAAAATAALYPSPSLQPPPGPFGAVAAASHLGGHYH
The settings on record: protein: recombinant; tags: N-terminal GST; dsDNA, one strand shown. Put shortly:
(§1)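 After expression in yeast as GST fusions, human transcription factors were bound to glutathione beads, DNA-barcoded and mixed with a tag-only sample. The pools were incubated with 200 nmole of a 16-mer random double-stranded DNA library in Tris/NaCl/DTT/glycerol buffer (30 min, room temperature), washed and crosslinked with 0.1% formaldehyde. Proximity ligation with BsaI/T4 ligase ran for 1 h at 37 °C, before PCR amplification and sequencing on an Illumina NextSeq500. Binding signal is a hexamer's read frequency for a factor divided by its frequency for the tag-only sample.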

Another test addresses ETV5 (Homo sapiens, UniProt P41161 1-510). The conditions noted are these: protein: recombinant; tags: N-terminal GST; dsDNA, one strand shown. The method, boiled down:
as §1

The next test deals with HSF1 (Homo sapiens, UniProt Q00613 1-529). The settings on record: protein: recombinant; tags: N-terminal GST; chain copies: 3; dsDNA, one strand shown. The method, boiled down: as §1
Sequence of HSF1 (Q00613 whole entry): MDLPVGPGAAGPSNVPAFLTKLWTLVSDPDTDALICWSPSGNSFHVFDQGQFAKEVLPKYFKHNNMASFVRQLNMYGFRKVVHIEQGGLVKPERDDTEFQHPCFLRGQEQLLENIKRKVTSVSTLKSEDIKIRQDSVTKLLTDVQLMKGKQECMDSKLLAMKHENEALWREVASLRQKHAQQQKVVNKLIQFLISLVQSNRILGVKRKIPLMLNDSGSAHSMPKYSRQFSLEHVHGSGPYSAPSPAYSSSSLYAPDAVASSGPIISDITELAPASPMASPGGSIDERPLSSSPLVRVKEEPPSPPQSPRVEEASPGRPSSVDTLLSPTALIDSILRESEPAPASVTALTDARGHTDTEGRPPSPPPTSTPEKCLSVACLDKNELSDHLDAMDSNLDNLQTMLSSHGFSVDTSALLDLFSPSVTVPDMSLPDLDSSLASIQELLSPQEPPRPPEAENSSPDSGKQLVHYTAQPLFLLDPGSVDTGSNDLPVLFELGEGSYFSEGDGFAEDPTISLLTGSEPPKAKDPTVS
A further test deals with T2, SPIC (Homo sapiens, UniProt Q8N5J4 1-248).
T2 sequence: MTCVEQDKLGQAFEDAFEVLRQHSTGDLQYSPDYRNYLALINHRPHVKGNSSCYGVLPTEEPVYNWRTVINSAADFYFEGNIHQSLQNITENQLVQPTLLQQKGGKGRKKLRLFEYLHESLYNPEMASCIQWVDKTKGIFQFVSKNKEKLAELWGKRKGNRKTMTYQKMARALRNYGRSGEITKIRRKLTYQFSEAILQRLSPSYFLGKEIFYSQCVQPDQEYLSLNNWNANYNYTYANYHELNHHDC
The settings on record: protein: recombinant; tags: N-terminal GST; dsDNA, one strand shown. The method, boiled down: as §1

The target of another test is ELF4 (Homo sapiens, UniProt Q99607 1-663). The conditions noted are these: protein: recombinant; tags: N-terminal GST; dsDNA, one strand shown. The method, boiled down:
as §1

Another test deals with T3, ELK4 (Homo sapiens, UniProt P28324-2 1-405).
T3 sequence: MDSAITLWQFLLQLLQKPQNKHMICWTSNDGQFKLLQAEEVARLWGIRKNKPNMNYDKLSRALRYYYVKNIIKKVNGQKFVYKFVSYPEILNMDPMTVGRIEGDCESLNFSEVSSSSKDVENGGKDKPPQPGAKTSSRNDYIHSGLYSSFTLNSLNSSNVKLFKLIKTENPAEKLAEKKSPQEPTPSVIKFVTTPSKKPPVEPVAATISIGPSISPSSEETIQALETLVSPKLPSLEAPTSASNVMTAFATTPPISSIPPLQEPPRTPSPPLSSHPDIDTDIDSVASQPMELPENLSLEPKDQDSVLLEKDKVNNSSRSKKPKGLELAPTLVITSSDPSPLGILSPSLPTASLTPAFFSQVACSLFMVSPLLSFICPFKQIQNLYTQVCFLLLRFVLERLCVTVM
The conditions noted are these: protein: recombinant; tags: N-terminal GST; dsDNA, one strand shown. Put shortly: as §1

For another test, the target named is T4, ETV2 (Homo sapiens, UniProt O00321 1-342).
T4 sequence: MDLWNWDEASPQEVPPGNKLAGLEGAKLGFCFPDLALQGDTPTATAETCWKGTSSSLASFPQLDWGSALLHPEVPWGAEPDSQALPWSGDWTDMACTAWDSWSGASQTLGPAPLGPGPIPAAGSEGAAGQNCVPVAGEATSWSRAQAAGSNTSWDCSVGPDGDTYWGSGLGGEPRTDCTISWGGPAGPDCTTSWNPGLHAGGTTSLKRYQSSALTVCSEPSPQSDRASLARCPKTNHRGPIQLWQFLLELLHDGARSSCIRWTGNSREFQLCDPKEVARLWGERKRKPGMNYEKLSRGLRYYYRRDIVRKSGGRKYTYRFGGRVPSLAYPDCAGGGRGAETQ
The settings on record: protein: recombinant; tags: N-terminal GST; dsDNA, one strand shown. Put shortly:
as §1

The next test has as its target T5, ELF3 (Homo sapiens, UniProt P78545 1-371).
T5 sequence: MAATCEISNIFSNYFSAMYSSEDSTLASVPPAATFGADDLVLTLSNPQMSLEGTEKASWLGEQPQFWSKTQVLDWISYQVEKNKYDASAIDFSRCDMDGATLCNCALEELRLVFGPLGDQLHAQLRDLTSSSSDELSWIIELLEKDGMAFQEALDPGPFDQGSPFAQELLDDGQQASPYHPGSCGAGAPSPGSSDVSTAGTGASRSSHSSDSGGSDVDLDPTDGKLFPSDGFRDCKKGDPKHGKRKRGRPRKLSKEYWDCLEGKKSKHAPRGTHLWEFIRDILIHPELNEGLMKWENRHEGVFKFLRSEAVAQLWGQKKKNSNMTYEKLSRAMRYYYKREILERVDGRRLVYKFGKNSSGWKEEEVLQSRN
The settings on record: protein: recombinant; tags: N-terminal GST; dsDNA, one strand shown. Put shortly:
as §1

In the next test the target is CRX (Homo sapiens, UniProt O43186 1-299). The settings on record: protein: recombinant; tags: N-terminal GST; dsDNA, one strand shown. Put shortly:
as §1

A further test has as its target ETV1 (Homo sapiens, UniProt P50549 1-477). The settings on record: protein: recombinant; tags: N-terminal GST; dsDNA, one strand shown. The method, boiled down:
as §1

A further test addresses T6, ERF (Homo sapiens, UniProt P50548 1-548).
T6 sequence: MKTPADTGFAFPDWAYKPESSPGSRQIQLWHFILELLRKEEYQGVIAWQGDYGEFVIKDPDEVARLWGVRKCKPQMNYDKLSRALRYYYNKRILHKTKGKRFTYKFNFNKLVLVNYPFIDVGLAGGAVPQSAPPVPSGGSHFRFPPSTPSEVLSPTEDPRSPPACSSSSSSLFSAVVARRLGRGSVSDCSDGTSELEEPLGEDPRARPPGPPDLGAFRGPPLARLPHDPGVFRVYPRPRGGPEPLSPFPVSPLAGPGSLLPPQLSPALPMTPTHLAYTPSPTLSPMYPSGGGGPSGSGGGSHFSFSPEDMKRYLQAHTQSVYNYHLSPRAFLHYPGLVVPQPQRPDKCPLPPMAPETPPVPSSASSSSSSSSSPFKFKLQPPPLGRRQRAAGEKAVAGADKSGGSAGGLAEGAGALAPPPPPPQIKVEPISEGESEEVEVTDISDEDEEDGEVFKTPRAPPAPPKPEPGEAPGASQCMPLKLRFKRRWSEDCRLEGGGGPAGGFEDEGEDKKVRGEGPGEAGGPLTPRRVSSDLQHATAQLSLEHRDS
The settings on record: protein: recombinant; tags: N-terminal GST; dsDNA, one strand shown. The method, boiled down:
as §1

The target of a further test is T7, ETV3L (Homo sapiens, UniProt Q6ZN32 1-361).
T7 sequence: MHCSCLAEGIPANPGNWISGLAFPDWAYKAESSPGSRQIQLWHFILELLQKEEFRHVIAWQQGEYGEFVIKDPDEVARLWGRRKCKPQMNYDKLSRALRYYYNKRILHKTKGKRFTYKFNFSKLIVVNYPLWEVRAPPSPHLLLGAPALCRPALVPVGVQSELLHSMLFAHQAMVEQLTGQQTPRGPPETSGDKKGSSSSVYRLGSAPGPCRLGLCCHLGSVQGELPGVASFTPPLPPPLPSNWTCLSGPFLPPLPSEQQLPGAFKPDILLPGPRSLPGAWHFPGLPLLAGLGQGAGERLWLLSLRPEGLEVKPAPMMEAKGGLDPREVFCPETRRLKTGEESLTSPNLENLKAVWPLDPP
The conditions noted are these: protein: recombinant; tags: N-terminal GST; dsDNA, one strand shown. Put shortly: as §1

A further test deals with T8, ETS2 (Homo sapiens, UniProt P15036 1-469).
T8 sequence: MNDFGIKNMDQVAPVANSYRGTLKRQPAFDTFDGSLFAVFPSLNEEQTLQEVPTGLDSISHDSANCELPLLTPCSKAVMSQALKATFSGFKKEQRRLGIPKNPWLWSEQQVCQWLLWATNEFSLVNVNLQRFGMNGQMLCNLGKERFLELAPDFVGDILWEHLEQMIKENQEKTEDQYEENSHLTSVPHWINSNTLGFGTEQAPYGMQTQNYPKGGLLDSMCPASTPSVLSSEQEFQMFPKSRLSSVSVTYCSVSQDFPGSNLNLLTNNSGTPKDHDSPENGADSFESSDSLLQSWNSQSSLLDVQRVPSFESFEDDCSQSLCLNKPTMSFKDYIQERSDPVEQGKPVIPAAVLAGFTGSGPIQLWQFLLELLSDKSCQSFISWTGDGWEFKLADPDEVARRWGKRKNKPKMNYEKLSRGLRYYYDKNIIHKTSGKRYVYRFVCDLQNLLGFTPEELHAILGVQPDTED
The conditions noted are these: protein: recombinant; tags: N-terminal GST; dsDNA, one strand shown. The method, boiled down:
as §1

The next test has as its target T9, SPDEF (Homo sapiens, UniProt O95238 1-335).
T9 sequence: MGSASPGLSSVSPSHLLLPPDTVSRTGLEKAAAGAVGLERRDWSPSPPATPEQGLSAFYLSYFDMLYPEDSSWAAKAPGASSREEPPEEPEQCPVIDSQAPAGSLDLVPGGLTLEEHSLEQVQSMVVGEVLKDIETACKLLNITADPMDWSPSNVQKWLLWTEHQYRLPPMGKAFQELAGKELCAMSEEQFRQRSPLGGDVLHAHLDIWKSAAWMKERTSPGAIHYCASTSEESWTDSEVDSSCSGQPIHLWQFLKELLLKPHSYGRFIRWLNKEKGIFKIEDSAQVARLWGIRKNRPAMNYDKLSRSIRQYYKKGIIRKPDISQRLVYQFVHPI
The settings on record: protein: recombinant; tags: N-terminal GST; dsDNA, one strand shown. Put shortly:
as §1

In a further test the target is T10, ETV7 (Homo sapiens, UniProt Q9Y603 1-341).
T10 sequence: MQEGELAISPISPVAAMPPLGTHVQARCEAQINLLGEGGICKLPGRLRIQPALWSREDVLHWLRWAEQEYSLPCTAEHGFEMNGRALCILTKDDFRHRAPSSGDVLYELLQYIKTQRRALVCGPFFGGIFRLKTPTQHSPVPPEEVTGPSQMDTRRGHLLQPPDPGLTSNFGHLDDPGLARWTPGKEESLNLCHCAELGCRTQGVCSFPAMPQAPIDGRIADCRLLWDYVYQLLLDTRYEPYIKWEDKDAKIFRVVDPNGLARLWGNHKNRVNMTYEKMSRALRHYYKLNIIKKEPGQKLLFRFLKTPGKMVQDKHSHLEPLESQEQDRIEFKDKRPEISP
The settings on record: protein: recombinant; tags: N-terminal GST; dsDNA, one strand shown. Put shortly: as §1

The next test concerns the target T11, ELF5 (Homo sapiens, UniProt Q9UKW6-2 1-255).
T11 sequence: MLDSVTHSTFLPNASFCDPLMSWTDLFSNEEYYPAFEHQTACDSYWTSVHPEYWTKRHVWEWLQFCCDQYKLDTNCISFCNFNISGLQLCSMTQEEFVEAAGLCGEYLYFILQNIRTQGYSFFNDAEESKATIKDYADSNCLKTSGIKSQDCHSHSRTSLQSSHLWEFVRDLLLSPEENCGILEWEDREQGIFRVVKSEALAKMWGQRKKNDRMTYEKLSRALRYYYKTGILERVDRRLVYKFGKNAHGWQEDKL
The conditions noted are these: protein: recombinant; tags: N-terminal GST; dsDNA, one strand shown. The method, boiled down:
as §1

The next test has as its target T12, ETV3 (Homo sapiens, UniProt P41162-2 1-143).
T12 sequence: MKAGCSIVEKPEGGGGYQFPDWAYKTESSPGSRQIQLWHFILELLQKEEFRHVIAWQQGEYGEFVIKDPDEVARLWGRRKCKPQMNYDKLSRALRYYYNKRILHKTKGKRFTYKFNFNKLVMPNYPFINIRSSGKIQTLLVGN
The conditions noted are these: protein: recombinant; tags: N-terminal GST; dsDNA, one strand shown. Put shortly: as §1

A further test concerns the target ETV6 (Homo sapiens, UniProt P41212 1-452). The settings on record: protein: recombinant; tags: N-terminal GST; dsDNA, one strand shown. The method, boiled down: as §1

Sequence of ETV5 (P41161 whole entry): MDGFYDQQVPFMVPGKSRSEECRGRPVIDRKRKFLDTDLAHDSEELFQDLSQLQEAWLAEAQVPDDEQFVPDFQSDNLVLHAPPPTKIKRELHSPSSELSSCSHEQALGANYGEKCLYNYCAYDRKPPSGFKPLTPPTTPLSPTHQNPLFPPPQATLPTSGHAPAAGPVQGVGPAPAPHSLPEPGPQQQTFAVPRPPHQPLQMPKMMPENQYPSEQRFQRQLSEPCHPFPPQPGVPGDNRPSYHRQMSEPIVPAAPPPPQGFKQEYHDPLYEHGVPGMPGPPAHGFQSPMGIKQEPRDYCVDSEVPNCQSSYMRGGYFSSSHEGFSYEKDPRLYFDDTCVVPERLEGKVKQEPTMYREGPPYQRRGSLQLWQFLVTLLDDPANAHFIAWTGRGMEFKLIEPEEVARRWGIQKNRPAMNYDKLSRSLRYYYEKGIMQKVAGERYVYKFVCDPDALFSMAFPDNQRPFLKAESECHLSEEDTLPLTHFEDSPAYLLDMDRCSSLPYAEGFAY
Sequence of ETV1 (P50549 whole entry): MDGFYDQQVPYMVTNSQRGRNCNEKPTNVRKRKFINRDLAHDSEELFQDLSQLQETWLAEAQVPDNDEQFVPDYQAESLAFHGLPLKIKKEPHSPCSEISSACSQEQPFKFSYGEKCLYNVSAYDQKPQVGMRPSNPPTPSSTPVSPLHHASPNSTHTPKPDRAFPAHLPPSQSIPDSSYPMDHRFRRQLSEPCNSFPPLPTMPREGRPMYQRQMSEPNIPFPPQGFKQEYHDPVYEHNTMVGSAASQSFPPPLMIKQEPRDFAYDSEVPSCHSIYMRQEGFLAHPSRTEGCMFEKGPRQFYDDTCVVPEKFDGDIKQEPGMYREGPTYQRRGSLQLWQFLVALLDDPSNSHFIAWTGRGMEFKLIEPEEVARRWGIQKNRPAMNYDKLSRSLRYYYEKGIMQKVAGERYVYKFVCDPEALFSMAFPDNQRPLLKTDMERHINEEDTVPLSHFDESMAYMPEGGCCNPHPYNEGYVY
Sequence of ELF4 (Q99607 whole entry): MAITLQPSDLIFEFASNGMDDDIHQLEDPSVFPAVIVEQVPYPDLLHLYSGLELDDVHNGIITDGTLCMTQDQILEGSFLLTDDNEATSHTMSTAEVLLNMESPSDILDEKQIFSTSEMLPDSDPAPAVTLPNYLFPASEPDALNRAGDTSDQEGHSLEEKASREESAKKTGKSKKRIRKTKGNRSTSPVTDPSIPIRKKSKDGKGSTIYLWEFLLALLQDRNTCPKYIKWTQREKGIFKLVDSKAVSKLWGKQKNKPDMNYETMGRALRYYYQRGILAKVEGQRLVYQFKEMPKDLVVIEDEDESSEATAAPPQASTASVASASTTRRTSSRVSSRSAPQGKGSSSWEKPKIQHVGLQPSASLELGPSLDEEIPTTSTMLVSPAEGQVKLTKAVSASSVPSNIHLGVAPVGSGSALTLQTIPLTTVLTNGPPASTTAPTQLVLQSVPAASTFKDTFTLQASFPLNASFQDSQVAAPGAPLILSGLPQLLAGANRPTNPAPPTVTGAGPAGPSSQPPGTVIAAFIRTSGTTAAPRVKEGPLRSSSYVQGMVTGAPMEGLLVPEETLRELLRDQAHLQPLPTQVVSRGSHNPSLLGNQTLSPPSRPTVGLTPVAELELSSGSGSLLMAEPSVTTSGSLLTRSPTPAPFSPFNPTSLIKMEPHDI
Sequence of ETV6 (P41212 whole entry): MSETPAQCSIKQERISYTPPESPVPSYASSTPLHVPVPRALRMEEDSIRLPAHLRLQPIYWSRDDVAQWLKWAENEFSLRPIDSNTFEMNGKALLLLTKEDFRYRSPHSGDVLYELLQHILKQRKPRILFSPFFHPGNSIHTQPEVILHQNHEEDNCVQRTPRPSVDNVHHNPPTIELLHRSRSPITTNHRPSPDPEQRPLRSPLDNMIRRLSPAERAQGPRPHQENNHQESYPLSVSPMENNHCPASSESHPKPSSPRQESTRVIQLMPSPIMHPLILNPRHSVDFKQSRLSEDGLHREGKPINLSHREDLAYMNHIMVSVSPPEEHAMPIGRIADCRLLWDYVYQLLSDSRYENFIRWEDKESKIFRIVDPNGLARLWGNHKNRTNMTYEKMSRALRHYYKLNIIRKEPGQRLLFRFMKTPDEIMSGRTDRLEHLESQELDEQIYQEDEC
Sequence of CRX (O43186 whole entry): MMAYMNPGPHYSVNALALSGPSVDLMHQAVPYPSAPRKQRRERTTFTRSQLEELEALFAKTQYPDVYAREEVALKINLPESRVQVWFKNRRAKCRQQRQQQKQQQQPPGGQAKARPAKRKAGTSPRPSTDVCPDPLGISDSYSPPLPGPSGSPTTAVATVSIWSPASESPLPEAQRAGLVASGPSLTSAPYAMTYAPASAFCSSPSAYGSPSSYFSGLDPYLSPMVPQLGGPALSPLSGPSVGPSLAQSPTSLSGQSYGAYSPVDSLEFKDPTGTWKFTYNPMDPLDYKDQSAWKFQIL

Take CTCCTT: the binding signal in the test with FEV was 1.75 fold enrichment (6-mer frequency, TF over GST control); with ETV5, 1.62 fold enrichment (6-mer frequency, TF over GST control); with HSF1, 1.61 fold enrichment (6-mer frequency, TF over GST control); in the test with SPIC it was 1.86 fold enrichment (6-mer frequency, TF over GST control); in the test with ELF4 it was 1.8 fold enrichment (6-mer frequency, TF over GST control); with ELK4, 1.67 fold enrichment (6-mer frequency, TF over GST control). Further, the binding signal was 1.7 fold enrichment (6-mer frequency, TF over GST control) with ETV2; 1.96 fold enrichment (6-mer frequency, TF over GST control) with ELF3; 1.57 fold enrichment (6-mer frequency, TF over GST control) in the test with CRX; 1.69 fold enrichment (6-mer frequency, TF over GST control) in the test with ETV1; 1.86 fold enrichment (6-mer frequency, TF over GST control) in the test with ERF; 1.76 fold enrichment (6-mer frequency, TF over GST control) in the test with ETV3L. For the same sequence, the binding signal is 1.76 fold enrichment (6-mer frequency, TF over GST control) with ETS2; 1.64 fold enrichment (6-mer frequency, TF over GST control) with SPDEF; 1.75 fold enrichment (6-mer frequency, TF over GST control) in the test with ETV7; 1.89 fold enrichment (6-mer frequency, TF over GST control) with ELF5; 1.95 fold enrichment (6-mer frequency, TF over GST control) with ETV3; 1.76 fold enrichment (6-mer frequency, TF over GST control) in the test with ETV6.
